Results: the supplement of paper PMC11732987, “Enantioselective OTUD7B fragment discovery through chemoproteomics screening and high-throughput optimisation” (Communications Chemistry, 2025)

Assays:
Test in all cases: log2 ratio of Biotin-Ahx-Ub-VS probe labelling (fragment/DMSO); higher = less target engagement (more negative = stronger competition), active = hit call of the paper (q ≤ 0.05, log2 ratio ≤ -1)
Conditions in all cases: compound concentration: 200 uM; treatment time: 3 h
[1] = biological target: T1, USP42 (UniProt Q9H9J4)
T1 sequence (whole entry): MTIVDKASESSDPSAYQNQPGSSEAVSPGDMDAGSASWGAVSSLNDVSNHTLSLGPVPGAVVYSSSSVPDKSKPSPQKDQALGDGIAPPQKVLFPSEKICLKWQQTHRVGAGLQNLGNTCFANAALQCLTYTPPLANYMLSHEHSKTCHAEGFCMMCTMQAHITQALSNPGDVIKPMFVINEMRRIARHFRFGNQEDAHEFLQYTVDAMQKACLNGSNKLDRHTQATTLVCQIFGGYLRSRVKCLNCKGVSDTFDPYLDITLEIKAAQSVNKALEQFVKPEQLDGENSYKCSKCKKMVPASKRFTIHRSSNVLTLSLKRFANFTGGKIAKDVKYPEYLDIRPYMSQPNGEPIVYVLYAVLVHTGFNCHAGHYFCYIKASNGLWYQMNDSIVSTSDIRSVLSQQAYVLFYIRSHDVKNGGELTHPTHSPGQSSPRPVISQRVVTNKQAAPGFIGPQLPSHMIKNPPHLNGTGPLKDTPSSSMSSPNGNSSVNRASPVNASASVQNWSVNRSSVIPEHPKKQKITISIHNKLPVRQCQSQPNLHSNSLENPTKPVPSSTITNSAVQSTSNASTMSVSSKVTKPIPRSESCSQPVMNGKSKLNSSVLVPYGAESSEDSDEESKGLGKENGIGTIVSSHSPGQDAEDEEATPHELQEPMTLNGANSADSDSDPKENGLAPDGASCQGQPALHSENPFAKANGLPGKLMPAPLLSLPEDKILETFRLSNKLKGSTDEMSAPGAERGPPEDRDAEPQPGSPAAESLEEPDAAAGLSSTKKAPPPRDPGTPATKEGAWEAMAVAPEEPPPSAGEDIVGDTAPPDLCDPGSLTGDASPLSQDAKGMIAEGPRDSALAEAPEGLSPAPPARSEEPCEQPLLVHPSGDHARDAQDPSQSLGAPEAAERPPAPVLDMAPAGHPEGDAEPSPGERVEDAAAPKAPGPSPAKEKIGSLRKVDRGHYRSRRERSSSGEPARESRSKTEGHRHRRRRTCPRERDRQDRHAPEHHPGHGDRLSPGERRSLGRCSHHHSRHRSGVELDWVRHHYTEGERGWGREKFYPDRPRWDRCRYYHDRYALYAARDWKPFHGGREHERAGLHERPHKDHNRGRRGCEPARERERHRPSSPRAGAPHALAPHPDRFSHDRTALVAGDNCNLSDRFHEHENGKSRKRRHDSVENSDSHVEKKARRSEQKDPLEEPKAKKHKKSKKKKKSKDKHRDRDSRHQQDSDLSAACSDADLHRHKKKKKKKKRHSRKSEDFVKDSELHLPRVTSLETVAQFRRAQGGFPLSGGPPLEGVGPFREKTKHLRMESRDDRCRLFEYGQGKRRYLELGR
In short: (§1)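 HEK293T lysate, 495 µg per sample in Tris/CHAPS/IGEPAL buffer with protease inhibitors, was treated in triplicate with fragment at 200 µM or vehicle for 3 h and then with Biotin-Ahx-Ub-VS at 0.5 µM final for 1 h. Labelled DUBs were NeutrAvidin-enriched, digested with LysC and trypsin, and run by diaPASEF LC-MS/MS. Spectronaut label-free quantities were global-median-normalised, and values are average log2 fragment/vehicle ratios by unpaired t-test on proteins with ≥2 unique peptides.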

[2] = biological target: USP46 (UniProt P62068)
Chain of USP46 (P62068 whole entry): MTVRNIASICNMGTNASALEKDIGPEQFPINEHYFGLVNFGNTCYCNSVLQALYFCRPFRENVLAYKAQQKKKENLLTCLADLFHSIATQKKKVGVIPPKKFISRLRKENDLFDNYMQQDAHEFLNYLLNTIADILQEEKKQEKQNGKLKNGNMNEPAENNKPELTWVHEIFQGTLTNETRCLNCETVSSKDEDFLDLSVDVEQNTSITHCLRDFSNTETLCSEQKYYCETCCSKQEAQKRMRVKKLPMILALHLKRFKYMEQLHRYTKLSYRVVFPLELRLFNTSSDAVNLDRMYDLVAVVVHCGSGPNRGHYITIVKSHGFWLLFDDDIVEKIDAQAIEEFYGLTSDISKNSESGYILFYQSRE
In short: as §1

[3] = biological target: T2, USP47 (UniProt Q96K76)
T2 sequence (whole entry): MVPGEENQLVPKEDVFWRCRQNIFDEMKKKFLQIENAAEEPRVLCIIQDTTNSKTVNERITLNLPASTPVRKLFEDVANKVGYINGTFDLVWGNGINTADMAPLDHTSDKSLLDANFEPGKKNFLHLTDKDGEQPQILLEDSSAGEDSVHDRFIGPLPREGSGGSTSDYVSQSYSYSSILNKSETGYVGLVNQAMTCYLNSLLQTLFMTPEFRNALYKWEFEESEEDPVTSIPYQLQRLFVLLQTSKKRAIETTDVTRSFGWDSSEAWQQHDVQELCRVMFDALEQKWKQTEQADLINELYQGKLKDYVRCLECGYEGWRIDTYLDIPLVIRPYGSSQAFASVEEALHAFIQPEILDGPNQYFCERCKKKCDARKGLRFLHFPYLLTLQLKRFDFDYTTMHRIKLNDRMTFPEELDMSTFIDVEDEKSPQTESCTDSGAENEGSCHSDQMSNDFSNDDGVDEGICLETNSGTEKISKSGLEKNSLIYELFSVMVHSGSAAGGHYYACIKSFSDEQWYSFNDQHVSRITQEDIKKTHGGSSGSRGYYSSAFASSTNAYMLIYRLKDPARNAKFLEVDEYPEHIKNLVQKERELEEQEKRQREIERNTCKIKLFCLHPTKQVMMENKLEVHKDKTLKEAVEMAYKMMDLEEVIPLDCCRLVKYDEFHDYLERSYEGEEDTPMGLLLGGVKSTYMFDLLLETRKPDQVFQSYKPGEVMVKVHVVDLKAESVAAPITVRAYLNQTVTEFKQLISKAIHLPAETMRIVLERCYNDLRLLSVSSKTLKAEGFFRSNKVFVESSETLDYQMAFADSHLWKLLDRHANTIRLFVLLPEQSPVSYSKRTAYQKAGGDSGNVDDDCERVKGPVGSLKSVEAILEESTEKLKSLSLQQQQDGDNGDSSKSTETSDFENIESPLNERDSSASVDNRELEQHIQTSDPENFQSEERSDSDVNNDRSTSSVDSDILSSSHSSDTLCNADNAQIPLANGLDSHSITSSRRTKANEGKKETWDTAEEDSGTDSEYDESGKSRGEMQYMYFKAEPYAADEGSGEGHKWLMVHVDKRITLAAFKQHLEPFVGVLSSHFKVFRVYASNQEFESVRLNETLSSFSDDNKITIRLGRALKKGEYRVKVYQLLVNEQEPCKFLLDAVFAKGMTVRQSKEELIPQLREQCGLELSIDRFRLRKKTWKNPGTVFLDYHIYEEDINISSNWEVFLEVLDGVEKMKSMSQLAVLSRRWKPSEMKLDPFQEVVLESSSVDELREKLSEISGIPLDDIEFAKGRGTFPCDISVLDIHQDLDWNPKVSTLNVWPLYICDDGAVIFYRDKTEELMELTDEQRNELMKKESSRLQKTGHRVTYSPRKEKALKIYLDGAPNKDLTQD
In short: as §1

[4] = biological target: T3, USP48 (UniProt Q86UV5)
T3 sequence (whole entry): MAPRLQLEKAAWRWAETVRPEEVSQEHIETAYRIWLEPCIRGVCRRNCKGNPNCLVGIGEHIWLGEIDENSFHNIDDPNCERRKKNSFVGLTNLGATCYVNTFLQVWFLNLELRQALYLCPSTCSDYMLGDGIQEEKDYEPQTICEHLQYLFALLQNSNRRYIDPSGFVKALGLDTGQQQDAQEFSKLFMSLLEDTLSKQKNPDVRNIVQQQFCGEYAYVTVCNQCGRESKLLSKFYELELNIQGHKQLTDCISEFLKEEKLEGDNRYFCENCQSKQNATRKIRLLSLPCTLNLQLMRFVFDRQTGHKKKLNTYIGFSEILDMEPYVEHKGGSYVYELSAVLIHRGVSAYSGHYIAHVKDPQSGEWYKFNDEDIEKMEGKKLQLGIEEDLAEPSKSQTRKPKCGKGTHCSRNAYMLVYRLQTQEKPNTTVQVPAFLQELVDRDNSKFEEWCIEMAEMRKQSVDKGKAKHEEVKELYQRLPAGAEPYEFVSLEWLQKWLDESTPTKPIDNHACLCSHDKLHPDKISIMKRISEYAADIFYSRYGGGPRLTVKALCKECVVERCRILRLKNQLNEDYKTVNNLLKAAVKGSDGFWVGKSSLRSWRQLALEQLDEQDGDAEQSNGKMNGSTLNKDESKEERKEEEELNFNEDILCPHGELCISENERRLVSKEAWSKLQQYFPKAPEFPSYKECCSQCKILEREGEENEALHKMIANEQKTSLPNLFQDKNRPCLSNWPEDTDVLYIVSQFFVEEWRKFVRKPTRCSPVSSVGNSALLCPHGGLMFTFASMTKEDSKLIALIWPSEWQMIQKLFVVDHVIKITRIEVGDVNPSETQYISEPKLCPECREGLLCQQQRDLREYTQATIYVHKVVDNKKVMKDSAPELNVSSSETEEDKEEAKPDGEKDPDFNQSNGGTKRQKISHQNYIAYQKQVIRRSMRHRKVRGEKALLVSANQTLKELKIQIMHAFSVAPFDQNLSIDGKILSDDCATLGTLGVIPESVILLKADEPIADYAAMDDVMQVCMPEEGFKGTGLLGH
In short: as §1

[5] = biological target: T4, USP5 (UniProt P45974)
T4 sequence (whole entry): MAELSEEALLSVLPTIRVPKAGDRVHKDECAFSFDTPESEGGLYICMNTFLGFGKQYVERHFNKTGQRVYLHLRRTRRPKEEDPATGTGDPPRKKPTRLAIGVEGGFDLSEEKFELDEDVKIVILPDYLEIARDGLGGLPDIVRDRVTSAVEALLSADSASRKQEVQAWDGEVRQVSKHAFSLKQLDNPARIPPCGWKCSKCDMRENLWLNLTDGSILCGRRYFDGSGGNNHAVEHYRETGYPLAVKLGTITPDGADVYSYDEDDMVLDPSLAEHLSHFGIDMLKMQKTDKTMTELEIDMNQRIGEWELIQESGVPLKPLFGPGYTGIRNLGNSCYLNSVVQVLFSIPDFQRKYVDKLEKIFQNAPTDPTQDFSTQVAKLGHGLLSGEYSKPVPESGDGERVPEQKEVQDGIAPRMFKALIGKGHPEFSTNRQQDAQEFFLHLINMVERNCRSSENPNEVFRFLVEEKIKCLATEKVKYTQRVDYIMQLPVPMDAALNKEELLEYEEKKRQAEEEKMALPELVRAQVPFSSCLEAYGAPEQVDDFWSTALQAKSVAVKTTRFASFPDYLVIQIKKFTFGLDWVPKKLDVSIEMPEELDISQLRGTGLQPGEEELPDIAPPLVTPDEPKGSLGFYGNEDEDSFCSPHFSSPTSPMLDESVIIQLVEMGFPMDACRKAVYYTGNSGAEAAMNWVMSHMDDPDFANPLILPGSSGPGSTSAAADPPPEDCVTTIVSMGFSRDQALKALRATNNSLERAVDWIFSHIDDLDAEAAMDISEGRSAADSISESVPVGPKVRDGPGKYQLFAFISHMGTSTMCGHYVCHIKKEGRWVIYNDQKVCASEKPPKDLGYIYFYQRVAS
In short: as §1

[6] = biological target: USP54 (UniProt Q70EL1)
In short: as §1

[7] = biological target: USP7 (UniProt Q93009)
Chain of USP7 (Q93009 whole entry, looked up): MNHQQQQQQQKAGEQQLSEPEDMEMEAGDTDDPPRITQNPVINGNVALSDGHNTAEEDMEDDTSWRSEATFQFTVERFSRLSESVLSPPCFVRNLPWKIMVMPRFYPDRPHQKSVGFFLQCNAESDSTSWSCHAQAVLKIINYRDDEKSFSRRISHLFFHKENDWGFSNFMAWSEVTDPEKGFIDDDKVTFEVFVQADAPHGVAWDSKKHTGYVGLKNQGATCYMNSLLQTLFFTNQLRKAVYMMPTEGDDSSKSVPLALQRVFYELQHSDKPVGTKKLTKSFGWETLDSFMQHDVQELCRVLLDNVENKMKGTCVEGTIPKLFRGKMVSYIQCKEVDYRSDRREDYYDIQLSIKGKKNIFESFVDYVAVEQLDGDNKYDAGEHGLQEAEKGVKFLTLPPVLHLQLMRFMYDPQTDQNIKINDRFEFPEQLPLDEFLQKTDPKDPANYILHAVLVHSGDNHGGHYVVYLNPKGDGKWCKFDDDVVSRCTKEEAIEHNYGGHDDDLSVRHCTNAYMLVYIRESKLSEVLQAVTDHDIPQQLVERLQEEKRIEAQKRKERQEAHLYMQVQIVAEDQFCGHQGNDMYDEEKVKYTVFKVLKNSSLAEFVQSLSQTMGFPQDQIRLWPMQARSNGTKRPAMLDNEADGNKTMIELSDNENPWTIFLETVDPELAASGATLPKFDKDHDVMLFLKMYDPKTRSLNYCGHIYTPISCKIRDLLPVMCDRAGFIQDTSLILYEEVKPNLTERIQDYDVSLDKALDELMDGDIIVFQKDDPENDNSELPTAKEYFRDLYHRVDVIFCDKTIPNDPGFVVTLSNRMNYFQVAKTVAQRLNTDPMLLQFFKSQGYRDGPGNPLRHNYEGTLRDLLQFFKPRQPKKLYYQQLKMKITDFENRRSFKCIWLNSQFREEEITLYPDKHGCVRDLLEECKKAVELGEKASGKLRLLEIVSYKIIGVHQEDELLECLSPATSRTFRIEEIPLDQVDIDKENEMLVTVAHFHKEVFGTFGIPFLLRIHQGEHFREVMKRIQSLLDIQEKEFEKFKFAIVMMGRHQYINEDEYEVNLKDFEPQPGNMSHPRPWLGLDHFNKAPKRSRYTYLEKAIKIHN
In short: as §1

[8] = biological target: T5, USP8 (UniProt P40818)
T5 sequence (whole entry): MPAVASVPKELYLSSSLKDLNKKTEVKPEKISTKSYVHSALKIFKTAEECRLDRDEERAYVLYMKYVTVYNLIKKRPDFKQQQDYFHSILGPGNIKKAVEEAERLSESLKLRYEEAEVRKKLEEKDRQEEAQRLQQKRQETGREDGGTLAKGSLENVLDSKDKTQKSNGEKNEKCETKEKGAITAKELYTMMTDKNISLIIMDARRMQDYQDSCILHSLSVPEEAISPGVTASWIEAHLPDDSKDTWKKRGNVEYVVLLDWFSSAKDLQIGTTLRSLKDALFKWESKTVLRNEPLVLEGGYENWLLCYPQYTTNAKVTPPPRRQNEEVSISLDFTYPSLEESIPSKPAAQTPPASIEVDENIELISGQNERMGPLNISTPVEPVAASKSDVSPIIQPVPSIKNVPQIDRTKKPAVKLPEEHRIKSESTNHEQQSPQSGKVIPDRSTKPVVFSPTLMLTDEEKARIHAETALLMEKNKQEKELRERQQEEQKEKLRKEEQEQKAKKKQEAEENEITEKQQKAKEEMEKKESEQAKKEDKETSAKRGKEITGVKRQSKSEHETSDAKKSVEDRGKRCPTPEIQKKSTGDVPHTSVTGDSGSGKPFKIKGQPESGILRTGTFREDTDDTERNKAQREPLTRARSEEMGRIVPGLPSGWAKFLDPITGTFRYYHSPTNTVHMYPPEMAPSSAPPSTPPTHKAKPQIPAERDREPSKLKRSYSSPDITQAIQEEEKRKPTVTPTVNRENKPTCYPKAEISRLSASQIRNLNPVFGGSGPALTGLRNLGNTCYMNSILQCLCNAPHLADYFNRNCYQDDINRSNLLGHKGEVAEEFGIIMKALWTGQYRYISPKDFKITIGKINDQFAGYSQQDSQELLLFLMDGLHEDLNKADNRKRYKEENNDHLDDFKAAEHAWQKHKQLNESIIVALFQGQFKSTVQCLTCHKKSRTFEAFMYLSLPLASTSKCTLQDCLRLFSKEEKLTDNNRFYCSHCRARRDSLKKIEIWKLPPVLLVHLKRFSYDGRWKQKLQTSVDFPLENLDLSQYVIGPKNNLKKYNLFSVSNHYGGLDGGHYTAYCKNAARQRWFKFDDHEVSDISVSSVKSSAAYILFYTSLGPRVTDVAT
In short: as §1

[9] = biological target: USP9X (UniProt Q93008)
Chain of USP9X (Q93008 whole entry): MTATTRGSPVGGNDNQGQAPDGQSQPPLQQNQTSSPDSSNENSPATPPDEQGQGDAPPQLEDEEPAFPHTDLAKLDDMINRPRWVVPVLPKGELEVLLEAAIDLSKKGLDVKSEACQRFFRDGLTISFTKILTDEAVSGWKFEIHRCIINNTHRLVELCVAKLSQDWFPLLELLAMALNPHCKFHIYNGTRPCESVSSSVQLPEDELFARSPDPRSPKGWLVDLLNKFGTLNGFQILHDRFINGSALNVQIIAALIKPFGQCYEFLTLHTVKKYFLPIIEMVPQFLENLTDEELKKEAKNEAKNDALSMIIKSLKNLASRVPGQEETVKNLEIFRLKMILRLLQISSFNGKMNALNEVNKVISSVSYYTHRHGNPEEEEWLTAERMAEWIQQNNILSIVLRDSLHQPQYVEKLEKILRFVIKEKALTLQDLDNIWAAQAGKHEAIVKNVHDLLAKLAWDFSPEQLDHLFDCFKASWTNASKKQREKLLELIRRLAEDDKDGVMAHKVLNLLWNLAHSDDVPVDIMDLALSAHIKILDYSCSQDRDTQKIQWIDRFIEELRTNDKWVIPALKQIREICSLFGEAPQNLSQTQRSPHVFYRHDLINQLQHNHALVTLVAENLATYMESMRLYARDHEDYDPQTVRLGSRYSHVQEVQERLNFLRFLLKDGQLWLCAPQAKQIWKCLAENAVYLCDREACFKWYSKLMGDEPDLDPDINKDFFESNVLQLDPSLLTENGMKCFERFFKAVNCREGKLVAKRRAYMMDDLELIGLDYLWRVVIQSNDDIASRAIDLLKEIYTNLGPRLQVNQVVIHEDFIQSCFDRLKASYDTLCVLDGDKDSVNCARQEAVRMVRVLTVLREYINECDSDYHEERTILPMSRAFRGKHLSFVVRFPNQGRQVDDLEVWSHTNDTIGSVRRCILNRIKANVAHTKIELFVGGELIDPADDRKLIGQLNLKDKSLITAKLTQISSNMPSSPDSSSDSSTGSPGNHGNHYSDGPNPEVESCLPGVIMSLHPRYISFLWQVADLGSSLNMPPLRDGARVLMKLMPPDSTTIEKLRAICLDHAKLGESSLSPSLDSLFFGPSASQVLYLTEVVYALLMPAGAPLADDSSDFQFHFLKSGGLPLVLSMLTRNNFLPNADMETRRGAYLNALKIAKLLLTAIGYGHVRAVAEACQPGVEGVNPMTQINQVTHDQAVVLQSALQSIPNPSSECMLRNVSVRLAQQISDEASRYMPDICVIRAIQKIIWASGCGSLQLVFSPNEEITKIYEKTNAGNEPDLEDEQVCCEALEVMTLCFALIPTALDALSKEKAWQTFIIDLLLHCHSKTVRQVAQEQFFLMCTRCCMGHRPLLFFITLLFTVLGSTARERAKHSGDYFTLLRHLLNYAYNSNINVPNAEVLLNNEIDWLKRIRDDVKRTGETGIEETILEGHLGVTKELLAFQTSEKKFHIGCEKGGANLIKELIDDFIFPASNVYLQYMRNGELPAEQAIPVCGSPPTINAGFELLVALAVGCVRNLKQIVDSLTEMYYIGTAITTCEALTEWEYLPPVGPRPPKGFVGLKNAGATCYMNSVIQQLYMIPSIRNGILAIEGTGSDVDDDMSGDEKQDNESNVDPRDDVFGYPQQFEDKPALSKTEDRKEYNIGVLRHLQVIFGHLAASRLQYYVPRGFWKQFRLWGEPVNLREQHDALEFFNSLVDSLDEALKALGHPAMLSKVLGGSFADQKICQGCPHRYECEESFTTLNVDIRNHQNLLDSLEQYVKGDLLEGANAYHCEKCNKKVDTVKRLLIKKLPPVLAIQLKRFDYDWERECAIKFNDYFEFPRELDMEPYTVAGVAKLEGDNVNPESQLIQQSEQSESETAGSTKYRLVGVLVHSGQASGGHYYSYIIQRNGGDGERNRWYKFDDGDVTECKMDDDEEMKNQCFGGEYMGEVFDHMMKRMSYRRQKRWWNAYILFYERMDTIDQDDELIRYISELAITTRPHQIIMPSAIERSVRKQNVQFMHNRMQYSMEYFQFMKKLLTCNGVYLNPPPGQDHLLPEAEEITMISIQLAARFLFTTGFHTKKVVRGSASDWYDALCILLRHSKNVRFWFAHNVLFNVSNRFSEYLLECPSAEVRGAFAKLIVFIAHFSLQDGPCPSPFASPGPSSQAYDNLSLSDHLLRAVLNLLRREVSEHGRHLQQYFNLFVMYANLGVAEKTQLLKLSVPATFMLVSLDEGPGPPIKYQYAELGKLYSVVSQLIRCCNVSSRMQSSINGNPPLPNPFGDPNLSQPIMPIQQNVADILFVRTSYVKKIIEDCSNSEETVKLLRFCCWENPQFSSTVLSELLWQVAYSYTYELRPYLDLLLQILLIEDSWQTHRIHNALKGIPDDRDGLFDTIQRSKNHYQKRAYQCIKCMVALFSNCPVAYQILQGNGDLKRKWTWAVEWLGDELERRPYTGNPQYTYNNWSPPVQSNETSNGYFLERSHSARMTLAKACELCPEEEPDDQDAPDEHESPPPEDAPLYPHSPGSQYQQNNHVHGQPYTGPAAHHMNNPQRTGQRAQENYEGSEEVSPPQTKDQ
In short: as §1

[10] = biological target: UniProt O00487
Chain of UniProt O00487 (O00487 whole entry): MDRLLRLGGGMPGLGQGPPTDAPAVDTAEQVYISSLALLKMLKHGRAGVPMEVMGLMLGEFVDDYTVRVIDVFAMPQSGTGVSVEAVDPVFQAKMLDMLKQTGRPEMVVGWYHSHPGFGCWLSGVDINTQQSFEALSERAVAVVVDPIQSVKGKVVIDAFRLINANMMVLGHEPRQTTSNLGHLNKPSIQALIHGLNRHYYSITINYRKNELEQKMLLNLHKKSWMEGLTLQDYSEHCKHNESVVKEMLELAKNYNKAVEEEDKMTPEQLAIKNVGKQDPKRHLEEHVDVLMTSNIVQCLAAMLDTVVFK
In short: as §1

Measured: log2 ratio of Biotin-Ahx-Ub-VS probe labelling

Cc1noc(N2CCN(C(=O)CCl)CC2)n1.Cl
inactive: [1] 0.0551 | [2] -0.0466 | [3] -0.329 | [4] 0.0849 | [5] 0.492 | [6] 0.167 | [7] -0.27 | [8] -0.307 | [9] -0.318 | [10] 0.0199
